Hit rate of the full screen: of about 5,500 compounds, about 2,000 (36%) were called active. Inconclusive results (about 18%) are left out. No stated cut-off is given here; in the data, active means normalized growth mostly below about 0.91 (no sharp cut-off); inconclusive means no clear call, values can overlap the other calls; inactive means mostly above about 0.92. This is one part of the list.
Assay: chemical genetic growth profiling, strain panel (AID 1159580);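 further: tested at 20 µM; growth read once vehicle control cultures reached saturation at 30 °C; 1 = growth at the plate median or of vehicle wells; lower values mean less growth of the strain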
Settings: S. cerevisiae deletion strains, growth OD

Measured: normalized growth

c1ccc2sc(C3(N4CCCCC4)CCCCC3)cc2c1
inactive: locus YAL013W, strain DEP1, hits give low values 0.964 | locus YAL040C, strain CLN3, hits give low values 1.01 | locus YCL061C, strain MRC1 (second series), hits give low values 0.995 | locus YDR150W, strain NUM1, hits give low values 1 | locus YDR363W, strain ESC2, hits give low values 0.937 | locus YER002W, strain NOP16, hits give low values 1.01 | locus YGR078C, strain PAC10, hits give low values 0.983 | locus YGR229C, strain SMI1, hits give low values 0.93 | locus YMR263W, strain SAP30, hits give low values 1 | locus YMR307W, strain GAS1, hits give low values 0.976 | locus YNL128W, strain TEP1, hits give low values 0.988 | locus YNL153C, strain GIM3, hits give low values 1.01 | locus YNL175C, strain NOP13, hits give low values 1.03 | locus YNL197C, strain WHI3, hits give low values 0.986 | locus YNL224C, strain SQS1, hits give low values 1 | locus YOR083W, strain WHI5 (second series), hits give low values 1.04 | locus YPL055C, strain LGE1, hits give low values 0.907

Reference: PubChem BioAssay AID1159580 (chemical genetic matrix, 2015)
